This passage reports growth results from PubChem BioAssay (NCI).

The structures appear in SMILES notation. About 83,000 compounds went through this panel and 20% of them were active in at least one assay; those are over-represented in the sample as a whole.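 Note: values are percent growth. 100 is the growth of untreated cells, values between 100 and 0 indicate rising inhibition; between -100 and 0 indicates cell death.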 A number with no mark means an inactive call. Activity calls are given as the source filed them. The calls were made as follows: active = growth percent below 10; inactive = the rest.

What all share (experiment): NCI-60 one-dose screen, 48 h (100 = growth as untreated, 0 = no growth, -100 = all killed)
What all share (conditions): 10 µM unless noted

In experiment [1] the test system is T-47D breast.
Experiment [2] deals with BT-549 breast.
Experiment [3] relates to MDA-MB-435 melanoma.
The subject of experiment [4] is SW-620 colon.
The subject of experiment [5] is MCF7 breast.
Experiment [6] concerns HCT-116 colon.
Experiment [7] concerns HCC-2998 colon.
The test system of experiment [8] is KM12 colon.

Regarding `COc1ccc(-c2n[nH]c(=O)c3nc(NC(=S)Nc4ccc(Oc5ccccc5)cc4)sc23)cc1`, the growth is 81.9% in experiment [1]; 108% in experiment [2]; 97.3% in experiment [3]; 96.8% in experiment [4]; 96.8% in experiment [5]; 91.1% in experiment [6]. For the same compound, the growth in experiment [7] is 105%; in experiment [8], 93.8%.

As for `O=C1Nc2ccccc2/C1=C\c1c[nH]c2ccc(Br)cc12`, the growth in experiment [1] is 26.6%; in experiment [2] it was 116%; in experiment [3] it was 69%; in experiment [4], 93.7%; in experiment [5], 29.5%; in experiment [6] it was 85.8%. The growth was 71.6% in experiment [7] and 12.9% in experiment [8].

For the compound `CCOC(=O)c1c(C)c2c(n1Cc1ccccc1)CSCC2=O`, the growth in experiment [1] is 1.4% [100 µM] (active); in experiment [2], -25.9% [100 µM] (active); in experiment [3], -9.11% [100 µM] (active); in experiment [4], 16.7% [100 µM]; in experiment [5], -12.8% [100 µM] (active); in experiment [6] it was -17.5% [100 µM] (active). Besides, the growth was 17% [100 µM] in experiment [7] and -4.25% [100 µM] (active) in experiment [8].

In the case of `CN(Cc1ccccc1)c1nc(Cl)c(C2CC(c3ccccc3)=NN2c2ccccc2)s1` (stereo not given), the growth in experiment [1] is 71.9%; in experiment [2] it was 118%; in experiment [3] it was 98%; in experiment [4], 101%; in experiment [5], 82.4%; in experiment [6], 77.7%. Further, the growth is 93% in experiment [7] and 89.7% in experiment [8].

For `N#Cc1c(-c2ccccc2)nc(SCc2nnc(-c3ccc(Cl)cc3)o2)[nH]c1=O`, the growth was 53.8% in experiment [1]; 76.3% in experiment [2]; 109% in experiment [3]; 100% in experiment [4]; 91.3% in experiment [5]; 83.9% in experiment [6]. For the same compound, the growth in experiment [7] was 103%; in experiment [8], 102%.

Turning to `CC1(C)CC2=C3C=C[C@@H]4[C@@]5(C)CCC(=O)C(C)(C)[C@@H]5CC[C@@]4(C)[C@]3(C)CC[C@@]2(C(=O)O)C[C@H]1O`, the growth in experiment [1] was 20.3%; in experiment [2] it was 34.3%; in experiment [3], 27.1%; in experiment [4], 32.9%; in experiment [5] it was 14.7%; in experiment [6], 0.846% (active). The growth in experiment [7] was 35.4%; in experiment [8] it was 27%.

For `CCOC(=O)c1c(C)nc2ccccc2c1/C=C/c1ccccc1`, the growth in experiment [1] is 25.7%; in experiment [2] it was 61.7%; in experiment [3] it was 70.2%; in experiment [4], 91.1%; in experiment [5], 65.5%; in experiment [6] it was 59.5%. The growth was 87.2% in experiment [7] and 71.8% in experiment [8].

Turning to `Nn1c(=O)c(=O)[nH]c2c(cnn2-c2ccccc2)c1=O`, the growth in experiment [1] is 108%; in experiment [2], 114%; in experiment [3], 107%; in experiment [4] it was 110%; in experiment [5], 99.4%; in experiment [6], 108%. The growth in experiment [7] is 105%; in experiment [8], 107%.

For the compound `Cc1ccc(/C=C/C(=O)c2ccc(-n3cc(CN4CCN(c5cc6c(cc5F)c(=O)c(C(=O)O)cn6C5CC5)CC4)nn3)cc2)cc1`, the growth is 86.7% in experiment [1]; 73.7% in experiment [2]; 77.4% in experiment [3]; 98.4% in experiment [4]; 59.2% in experiment [5]; 8.04% (active) in experiment [6]. The growth in experiment [7] was 92.4%; in experiment [8] it was 84.1%.

As to `COc1ccc(C(O)c2cc3c(N)c(C(=O)Nc4cccc(Cl)c4C)sc3nc2C)cc1` (stereo not given), the growth is 30.5% in experiment [1]; 17.7% in experiment [2]; -29.5% (active) in experiment [3]; 17.9% in experiment [4]; 17% in experiment [5]; 6.73% (active) in experiment [6]. Besides, the growth was 5.81% (active) in experiment [7] and 6.49% (active) in experiment [8].

Consider `O=C(CSc1nnc(-c2cc(-c3ccccc3)nc3ccccc23)n1-c1ccccc1)Nc1ccc(C(=O)/C=C/c2ccc(Cl)cc2)cc1`, for which the growth in experiment [1] is 73.8%; in experiment [2], 92.4%; in experiment [3], 96.5%; in experiment [4], 93.3%; in experiment [5] it was 78.5%; in experiment [6] it was 86.5%. For the same compound, the growth in experiment [7] is 100%; in experiment [8], 75.4%.

For the compound `[2H]C([2H])([2H])Oc1ccc(F)cc1/C=C/C(=O)/C=C(/C=C/c1cc(F)ccc1OC([2H])([2H])[2H])OB(F)F`, the growth in experiment [1] is 54.2%; in experiment [2] it was 87.7%; in experiment [3], 70.8%; in experiment [4], 45.1%; in experiment [5], 37%; in experiment [6], 43.2%. The growth was 114% in experiment [7] and 101% in experiment [8].

Consider `C=CCN1C(=O)c2cccc3c(N4CCOCC4)ccc(c23)C1=O`, for which the growth is -2.1% (active) in experiment [1]; -47.8% (active) in experiment [2]; 0.357% (active) in experiment [3]; 7.24% (active) in experiment [4]; -0.408% (active) in experiment [5]; -25.4% (active) in experiment [6]. In addition, the growth in experiment [7] was -34% (active); in experiment [8], -56.4% (active).

For the compound `COC(=O)c1cc(Br)ccc1O`, the growth in experiment [1] was 119%; in experiment [2], 103%; in experiment [3], 116%; in experiment [4] it was 114%; in experiment [5], 99.2%; in experiment [6], 108%. For the same compound, the growth in experiment [7] is 110%; in experiment [8], 126%.

Take `COc1ccccc1C(=O)Nc1cccc(NC(=O)c2ccoc2C)c1`: the growth was 45.1% in experiment [1]; 44% in experiment [2]; -15.8% (active) in experiment [3]; 28.2% in experiment [4]; 24.6% in experiment [5]; 15.3% in experiment [6]. The figures for the growth in experiment [7] and in experiment [8] were 67.2% and 21.1%, respectively.

`C=C(C)[C@@H]1CC[C@]2(C(N)=O)CC[C@]3(C)[C@H](CC[C@@H]4[C@@]5(C)CC[C@H](OCCC#N)C(C)(C)[C@@H]5CC[C@]43C)[C@@H]12`: the growth in experiment [1] is 72.3%; in experiment [2] it was 97.8%; in experiment [3], 89.1%; in experiment [4] it was 87%; in experiment [5], 86.7%; in experiment [6], 91%. For the same compound, the values for the growth in experiment [7] and in experiment [8] were 110% and 89.2%, respectively.

In the case of `O=C(Cc1cccc(OC(F)(F)F)c1)Nc1ccc(CCCCc2nnc(NC(=O)Cc3ccccn3)s2)nn1`, the growth in experiment [1] is 30.3%; in experiment [2] it was 48.7%; in experiment [3], 85.1%; in experiment [4], 100%; in experiment [5], 79.7%; in experiment [6], 40%. In addition, the growth is 91% in experiment [7] and 69.4% in experiment [8].

Regarding `CCCCNc1cc(-c2cn[nH]c2-c2cc(C)cc(OC)c2)nc(-c2cccnc2)n1`, the growth in experiment [1] is 49.7%; in experiment [2], 85.3%; in experiment [3], 92.1%; in experiment [4], 107%; in experiment [5] it was 88.1%; in experiment [6], 91.7%. The growth in experiment [7] is 106%; in experiment [8], 93.9%.

Take `N#Cc1c(Nc2ccc(N3CCOCC3)cc2)nc(SCC(=O)c2ccc(Br)cc2)nc1-c1ccccc1`: the growth was 102% in experiment [1]; 115% in experiment [2]; 109% in experiment [3]; 109% in experiment [4]; 94.8% in experiment [5]; 87.9% in experiment [6]. Further, the growth in experiment [7] is 100%; in experiment [8], 103%.

As for `Cc1nc2sc(C(=O)Nc3cccc(Br)c3C)c(N)c2cc1C(O)c1ccccc1` (stereo not given), the growth in experiment [1] is 25.3%; in experiment [2], 28.2%; in experiment [3] it was 3.98% (active); in experiment [4] it was 20.4%; in experiment [5], 10.9%; in experiment [6], 6.83% (active). Moreover, the growth in experiment [7] is 11.3%; in experiment [8], 5.99% (active).

As for `O=C(Cc1ccc(/C=C/C(=O)c2ncc[nH]2)cc1)Nc1cc(C(F)(F)F)cc(C(F)(F)F)c1`, the growth in experiment [1] is 80.5%; in experiment [2], 99.7%; in experiment [3] it was 60.1%; in experiment [4], 53.5%; in experiment [5], 7.59% (active); in experiment [6], 5.37% (active). In addition, the figures for the growth in experiment [7] and in experiment [8] were 63% and 38.5%, respectively.

For `C/C=C(/C)n1cnc2c(Nc3ccccn3)nc(Cl)nc21`, the growth in experiment [1] was 93.6%; in experiment [2], 103%; in experiment [3] it was 107%; in experiment [4], 103%; in experiment [5], 99.9%; in experiment [6], 104%. For the same compound, the results for the growth in experiment [7] and in experiment [8] were 103% and 109%, respectively.

With `CCOC(=O)c1c(C)nc2c(c1N)/C(=C/c1ccc(OC)cc1)C(=O)N2Cc1ccccc1`, the growth in experiment [1] was 40.7%; in experiment [2], 63.6%; in experiment [3] it was 63.4%; in experiment [4], 55.6%; in experiment [5], 22.8%; in experiment [6], 36.8%. The growth in experiment [7] is 62.8%; in experiment [8] it was 33.6%.

In the case of `Cc1ccc(S(=O)(=O)Oc2ccc3sc4cccc(NCCN(C)C)c4c(=O)c3c2)cc1`, the growth in experiment [1] is -69.8% (active); in experiment [2] it was -88.6% (active); in experiment [3], -96.3% (active); in experiment [4] it was -92.4% (active); in experiment [5], -86.7% (active); in experiment [6] it was -82.9% (active). For the same compound, the growth in experiment [7] is -96.7% (active); in experiment [8], -85% (active).

For the compound `COc1ccc(C#Cc2ccc(=O)oc2-c2cc(OC)c(OC)c(OC)c2)cc1O`, the growth in experiment [1] was 45.2%; in experiment [2], 44.8%; in experiment [3] it was 0.895% (active); in experiment [4], 31.2%; in experiment [5], 16%; in experiment [6] it was 14.9%. In addition, the growth in experiment [7] was 9.46% (active); in experiment [8], 26.8%.

For the compound `COc1ccc(C(=O)c2cc3c(N)c(C(=O)Nc4ccccc4)sc3nc2C)cc1`, the growth was 39% in experiment [1]; 60.6% in experiment [2]; -5.47% (active) in experiment [3]; 28.2% in experiment [4]; 20.7% in experiment [5]; 13.4% in experiment [6]. For the same compound, the growth in experiment [7] is 19%; in experiment [8], 14.9%.

Take `CNC1=CC(=O)c2c(C(=O)OC)c(C)[n+]([O-])c(C)c2C1=O`: the growth in experiment [1] is 52.4%; in experiment [2] it was 88.3%; in experiment [3], -17.3% (active); in experiment [4], 42.5%; in experiment [5], 57%; in experiment [6] it was 16%. Besides, the results for the growth in experiment [7] and in experiment [8] were 50.1% and 61.3%, respectively.

In the case of `O=C1/C=C/[C@@H](O)[C@@H]2C[C@@H](O)C[C@H]2/C=C/CCC[C@@H](O)CCO1`, the growth is 116% in experiment [1]; 109% in experiment [2]; 87.9% in experiment [3]; 106% in experiment [4]; 95.1% in experiment [5]; 111% in experiment [6]. Also, the growth in experiment [7] is 100%; in experiment [8] it was 77.1%.

Consider `COC(=O)c1c2c(n3ccccc13)C(=O)c1ccccc1C2=O`, for which the growth in experiment [1] was 73.4%; in experiment [2] it was 68.1%; in experiment [3], 84.6%; in experiment [4], 40.9%; in experiment [5], 42.5%; in experiment [6], 27.9%. Besides, the growth was 88.3% in experiment [7] and 49.7% in experiment [8].

On to `CC(C)(C)c1cc(Cl)c(O)c(CNCCO)c1`, for which the growth in experiment [1] is 98.7%; in experiment [2], 109%; in experiment [3], 101%; in experiment [4], 86.4%; in experiment [5], 96.3%; in experiment [6], 99.1%. Further, the growth was 104% in experiment [7] and 111% in experiment [8].
